Measured values reported in PubChem BioAssay (NCI).
This is part of a sample that, as a whole, favours compounds with a hit. Of some 83,000 tested, about 20% had one in any assay.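 Results are percent growth after 48 hours of single-concentration exposure. 100 means growth as in untreated cells, lower positive values show inhibition; negative values down to -100 show cell death.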 The source made the active and inactive calls. The calls were made as follows: active = growth percent below 10; inactive = the rest.

system: RPMI-8226 leukemia; experiment: NCI-60 one-dose screen, 48 h (100 = growth as untreated, 0 = no growth, -100 = all killed); conditions: 10 µM unless noted

SMILES | growth
COC(=O)c1cccc2c1N(C)c1c(cccc1C(=O)OC)CC2 | 90.5% (inactive)
COc1ccc(/C=C2\N=C(c3ccccc3)N(C(=O)c3ccccc3O)NC2=O)cc1 | 46.2% (inactive)
c1cc2[nH]ncc2cc1-c1nc2ccc3[nH]ncc3c2c2c1CCC2 | 42.5% (inactive)
O=C(Oc1ccccc1[N+](=O)[O-])C1CCCN1C(=O)OCc1ccccc1 (stereo not drawn) | 97.3% (inactive)
COc1ccc(CCNC2=CC(=O)CCC2)cc1OC | 107% (inactive)
O=C(Nc1ccncc1)C(=O)c1cn(S(=O)(=O)c2ccc(Cl)cc2)c2ccccc12 | 31.4% (inactive)
O=C(Nc1cccc(-n2cc(-c3ccncc3)c(-c3ccc(Cl)c(O)c3)n2)c1)Nc1ccc(Cl)c(Cl)c1 | 7.89% (active)
O=C(Nc1ccncc1)C(=O)c1cn(S(=O)(=O)c2ccccc2F)c2ccccc12 | 9.83% (active)
O=C(c1ccccc1)C1OC1c1ccc([N+](=O)[O-])cc1 (stereo not drawn) | 55.9% (inactive)
Cc1ccc(Cc2c(C=O)nc(N)[nH]c2=O)c2ccccc12 | 99.6% (inactive)
CCN(CC)CCOC(=O)C(c1ccccc1)(c1ccccc1)C(C)C | 96% (inactive)
COc1ccc(C(=O)N2NC(=O)/C(=C/c3cn(-c4ccccc4)nc3-c3ccccc3)N=C2c2ccccc2)cc1 | 102% (inactive)
CC(C)(C)OC(=O)NC(CSCc1ccccc1)C(=O)ON1C(=O)CCC1=O (stereo not drawn) | 97.5% (inactive)
COc1ccc(C2=C(c3cc(OC)c(OC)c(OC)c3)C(=O)CC2)cc1 | 14.1% (inactive)
COc1ccc(C(=O)N2NC(=O)/C(=C/c3ccccc3F)N=C2c2ccccc2)cc1 | 119% (inactive)
C/C(=C\c1ccc(OCC(=O)O)c(Cl)c1Cl)[N+](=O)[O-] | 99.7% (inactive)
COc1ccc(-c2cc3c(OC)c(OC)c(OC)cc3oc2=O)cc1 | 54.6% (inactive)
COc1ccc(Nc2ncccc2C(=O)NCc2cn(Cc3cccc(Oc4ccccc4)c3)nn2)c(OC)c1 | 35.5% (inactive)
CC(=O)Nc1scc[n+]1Cc1ccccc1 | 92.2% (inactive)
COc1cc2c(c(OC)c1OC)-c1ccc(N)c(=O)cc1[C@@H](NC(C)=O)CC2 | 27.2% (inactive)

SMILES | growth
O=C([O][Sn]([O]C(=O)c1ccccn1)([c]1ccccc1)[c]1ccccc1)c1ccccn1 | 26% (inactive)
COC(OC)c1ccccc1 | 121% (inactive)
Fc1ccc(Nc2nc(NCCNc3ccnc4cc(Cl)ccc34)nc(N3CCOCC3)n2)cc1 | 33.6% (inactive)
COc1ccc(-c2nc3sc(-c4cc(OC)c(OC)c(OC)c4)nn3c2/C=C2/C(=O)Nc3ccc(F)cc32)cc1 | 13.3% (inactive)
Cc1ccc(S(=O)(=O)n2cc(C(=O)C(=O)Nc3ccncc3)c3ccccc32)cc1 | 37.5% (inactive)
COc1ccc(Nc2ncccc2C(=O)NCc2cn(Cc3cccc(Oc4ccccc4)c3)nn2)cc1 | 55.4% (inactive)
CC1=C(C#N)C(=O)NC(C)C1 (stereo not drawn) | 105% (inactive)
Cc1cc(C2=NNC(=O)Cc3cc4c(cc32)OCCO4)cc(C)c1N | 52.8% (inactive)
CCOC(=O)C1=C(C)NC(C)=C(C(=O)OCC)C1(C)C | 94.8% (inactive)
O=C(Nc1ccncc1)C(=O)c1cn(S(=O)(=O)c2ccc(Br)cc2)c2ccccc12 | 35% (inactive)
CC1CCC(C)N(C)C1 (stereo not drawn) | 89.7% (inactive)
CCC(C)/C(=C\C#N)NCCCN/C(=C/C#N)C(C)CC (stereo not drawn) | 88.7% (inactive)
CC1(c2ccc(Cl)cc2)OC(=O)CC(=O)O1 | 102% (inactive)
CCN(CC)CCOc1ccc(Cl)c(C)c1 | 99.9% (inactive)
Nc1cccc(Cl)c1N | 69.3% (inactive)
O=[N+]([O-])c1cc(Cl)c2[nH]c3c(Cl)cc([N+](=O)[O-])cc3c2c1 | 3.11% (active)
CSc1nc2c(c(=O)[nH]1)C(c1ccc(C)cc1)C=C(C(=O)O)N2 (stereo not drawn) | 112% (inactive)
COc1cc(/C=C/C(=O)/C=C/c2cc(OC)c3c(c2)OCO3)cc2c1OCO2 | -10.5% (active)
Oc1ccccc1/C=N/NC(=S)NC1CC2C=CC1C2 (stereo not drawn) | 63.5% (inactive)

system: OVCAR-8 ovarian; experiment: as above; conditions: 10 µM unless noted

SMILES | growth
COC(=O)c1cccc2c1N(C)c1c(cccc1C(=O)OC)CC2 | 113% (inactive)
COc1ccc(/C=C2\N=C(c3ccccc3)N(C(=O)c3ccccc3O)NC2=O)cc1 | 109% (inactive)
c1cc2[nH]ncc2cc1-c1nc2ccc3[nH]ncc3c2c2c1CCC2 | 53.9% (inactive)
O=C(Oc1ccccc1[N+](=O)[O-])C1CCCN1C(=O)OCc1ccccc1 (stereo not drawn) | 97.5% (inactive)
COc1ccc(CCNC2=CC(=O)CCC2)cc1OC | 106% (inactive)
O=C(Nc1ccncc1)C(=O)c1cn(S(=O)(=O)c2ccc(Cl)cc2)c2ccccc12 | 42.5% (inactive)
O=C(Nc1cccc(-n2cc(-c3ccncc3)c(-c3ccc(Cl)c(O)c3)n2)c1)Nc1ccc(Cl)c(Cl)c1 | 11.7% (inactive)
O=C(Nc1ccncc1)C(=O)c1cn(S(=O)(=O)c2ccccc2F)c2ccccc12 | 35.2% (inactive)
O=C(c1ccccc1)C1OC1c1ccc([N+](=O)[O-])cc1 (stereo not drawn) | 68.9% (inactive)
Cc1ccc(Cc2c(C=O)nc(N)[nH]c2=O)c2ccccc12 | 89.6% (inactive)
CCN(CC)CCOC(=O)C(c1ccccc1)(c1ccccc1)C(C)C | 87% (inactive)
COc1ccc(C(=O)N2NC(=O)/C(=C/c3cn(-c4ccccc4)nc3-c3ccccc3)N=C2c2ccccc2)cc1 | 105% (inactive)
CC(C)(C)OC(=O)NC(CSCc1ccccc1)C(=O)ON1C(=O)CCC1=O (stereo not drawn) | 104% (inactive)
COc1ccc(C2=C(c3cc(OC)c(OC)c(OC)c3)C(=O)CC2)cc1 | 22.8% (inactive)
COc1ccc(C(=O)N2NC(=O)/C(=C/c3ccccc3F)N=C2c2ccccc2)cc1 | 101% (inactive)
C/C(=C\c1ccc(OCC(=O)O)c(Cl)c1Cl)[N+](=O)[O-] | 93.7% (inactive)
COc1ccc(-c2cc3c(OC)c(OC)c(OC)cc3oc2=O)cc1 | 67% (inactive)
COc1ccc(Nc2ncccc2C(=O)NCc2cn(Cc3cccc(Oc4ccccc4)c3)nn2)c(OC)c1 | 43.4% (inactive)
CC(=O)Nc1scc[n+]1Cc1ccccc1 | 99.3% (inactive)
COc1cc2c(c(OC)c1OC)-c1ccc(N)c(=O)cc1[C@@H](NC(C)=O)CC2 | 16.6% (inactive)

SMILES | growth
O=C([O][Sn]([O]C(=O)c1ccccn1)([c]1ccccc1)[c]1ccccc1)c1ccccn1 | 93.6% (inactive)
COC(OC)c1ccccc1 | 98.9% (inactive)
Fc1ccc(Nc2nc(NCCNc3ccnc4cc(Cl)ccc34)nc(N3CCOCC3)n2)cc1 | 74.7% (inactive)
COc1ccc(-c2nc3sc(-c4cc(OC)c(OC)c(OC)c4)nn3c2/C=C2/C(=O)Nc3ccc(F)cc32)cc1 | 21.9% (inactive)
Cc1ccc(S(=O)(=O)n2cc(C(=O)C(=O)Nc3ccncc3)c3ccccc32)cc1 | 43.2% (inactive)
COc1ccc(Nc2ncccc2C(=O)NCc2cn(Cc3cccc(Oc4ccccc4)c3)nn2)cc1 | 65.6% (inactive)
CC1=C(C#N)C(=O)NC(C)C1 (stereo not drawn) | 102% (inactive)
Cc1cc(C2=NNC(=O)Cc3cc4c(cc32)OCCO4)cc(C)c1N | 54.8% (inactive)
CCOC(=O)C1=C(C)NC(C)=C(C(=O)OCC)C1(C)C | 102% (inactive)
O=C(Nc1ccncc1)C(=O)c1cn(S(=O)(=O)c2ccc(Br)cc2)c2ccccc12 | 58.6% (inactive)
CC1CCC(C)N(C)C1 (stereo not drawn) | 105% (inactive)
CCC(C)/C(=C\C#N)NCCCN/C(=C/C#N)C(C)CC (stereo not drawn) | 100% (inactive)
CC1(c2ccc(Cl)cc2)OC(=O)CC(=O)O1 | 105% (inactive)
CCN(CC)CCOc1ccc(Cl)c(C)c1 | 104% (inactive)
Nc1cccc(Cl)c1N | 105% (inactive)
O=[N+]([O-])c1cc(Cl)c2[nH]c3c(Cl)cc([N+](=O)[O-])cc3c2c1 | -2.33% (active)
CSc1nc2c(c(=O)[nH]1)C(c1ccc(C)cc1)C=C(C(=O)O)N2 (stereo not drawn) | 105% (inactive)
COc1cc(/C=C/C(=O)/C=C/c2cc(OC)c3c(c2)OCO3)cc2c1OCO2 | 95.4% (inactive)
Oc1ccccc1/C=N/NC(=S)NC1CC2C=CC1C2 (stereo not drawn) | 84.3% (inactive)
